The results in this text go back to PubChem BioAssay (NCATS).

SMILES strings stand for the structures. Where “and” joins values, the source holds several entries; their conditions need not be identical. Equal values may be shown once. Unmarked numbers belong to inactive results. Records with an inconclusive call do not appear. Calls of active or inactive are those of the source. Unless noted, calls come from the whole dose curve; as a rule, active = well fitted curve in the direction sought with a large enough effect; inconclusive = small, poorly fitted or top-dose-only effect, or another doubt; inactive = no such curve, though single readings can be large; an effect the other way counts as inactive or inconclusive.

A short description of assay [1]: Cell Viability - MRC5 (AID 434; calls by dose curve;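 note: potency is the fitted concentration of half-maximal effect; cells exposed to compound for 40 hours at 37 °C; potency reflects cytotoxicity seen as loss of intracellular ATP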). To be noted: MRC5 lung fibroblast viability, qHTS. In short, it runs like this:
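Decrease in intracellular ATP, quantified by luciferase light output, reflects compound toxicity toward MRC5 cells exposed for 40 hr in complete culture medium. Concentration-response curves, scaled between DMSO and 100 uM tamoxifen, gave AC50 values.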
In general terms: In qHTS, concentration-response curves come from the screen itself.

The nature of assay [2]: Cell Viability - SK-N-SH (AID 435; calls by dose curve;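 note: potency is the fitted concentration of half-maximal effect; compound exposure lasted 40 h at 37 °C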). To be noted: SK-N-SH neuroblastoma cell viability qHTS. In a few lines: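 Human neuroblastoma line, 40 h exposure at 37 °C, ATP quantified via luciferase luminescence; DMSO and 100 uM tamoxifen define 0 and 100% inhibition for AC50 fitting.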
The nature of assay [3]: Cell Viability - NIH 3T3 (AID 541).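 Note: plate controls were DMSO alone for no effect and tamoxifen positive control for full effect; nearly all actives have a fitted effect of over 25% in size.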 To be noted: NIH 3T3 cell viability, qHTS; activity change, negative = cytotoxicity: at 92.2 µM (top of the series). In a few lines:
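In this cytotoxicity screen, acute toxicity is scored as an ATP drop measured by CellTiter-Glo in NIH 3T3 fibroblasts following a 40 hr, 37 °C incubation with compound.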

Assay [4] in a line: Cell Viability - Mesenchymal (AID 546).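 Note: cells exposed to compound for 40 hours before reading.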 To be noted: mesenchymal cells viability, qHTS; activity change, negative = cytotoxicity: at 91.7 µM (top of the series). In short, it runs like this: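 In this qHTS cytotoxicity format, glomerulus-derived human mesenchymal kidney cells received compound for 40 hr, then luciferase-based ATP quantitation. Concentration-response data were fitted with the Hill equation.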

Assay [5] is described as follows: Cellular Toxicity (caspase-3) HepG2 (AID 654).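 Note: cells exposed to compound for 16 hours before reading; 0% = DMSO alone and 100% = caspase signal from 100 µM tamoxifen.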 To be noted: HepG2 caspase-3 activation, luminescence, 0% = DMSO only, 100% = tamoxifen; series mostly up to 92.2 µM. In a few lines:
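Concentration-response AC50 values reflect caspase-3/7 induction in HepG2 cells after 16 hours of compound exposure, quantified by luminescence from liberated aminoluciferin and referenced to 100 uM tamoxifen as full stimulation.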

Assay [6] is described as follows: Cellular Toxicity (caspase-3) HUV-EC-C (AID 656). The note with it: HUV-EC-C cells, caspase-3 activation (apoptosis), vehicle = 0, 100 µM tamoxifen = 100%; series mostly up to 92.2 µM. In short, it runs like this:
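Concentration-dependent caspase 3/7 induction was assessed in HUV-EC-C cells exposed for 16 hours. Data scaled between DMSO and tamoxifen (100 uM) controls.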

A short description of assay [7]: Cellular Toxicity (caspase-3) BJ (AID 658). The note with it: BJ fibroblasts, luminescence, normalized: DMSO 0%, staurosporine 100%; series mostly up to 91.7 µM. In a few lines: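 Plated BJ cells (1000/well) rested 5 hr, received compound for 16 hr at 37 °C, then Caspase-Glo 3/7 reagent for 1 hr at room temperature before luminescence reading.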
Assay [8] can be described thus: Cellular Toxicity (caspase-3) MRC-5 (AID 659). To be noted: MRC-5 cells, luminescence, normalized: DMSO 0%, 10 µM staurosporine 100%; series mostly up to 91.7 µM. In a few lines: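 Apoptosis readout in MRC-5 cells: luciferase light generated after caspase 3/7 cleaves a peptide-aminoluciferin substrate, measured post 16 hr compound incubation at 37 °C.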
The nature of assay [9]: Cellular Toxicity (caspase-3) Mesangial (AID 660).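 Note: combined caspase 3 and 7 activity read by Caspase-Glo luminescence; cells exposed to compound for 16 h before the caspase read.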 To be noted: mesangial cells, normalized: DMSO 0%, 100 µM tamoxifen 100%; series mostly up to 91.7 µM. In short, it runs like this: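 AC50 values come from Hill-equation fits of caspase 3/7 activation, measured as Caspase-Glo luminescence in human glomerular mesangial cells exposed to compound for 16 h at 37 °C; 100% set by 100 uM tamoxifen.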

The nature of assay [10]: Cellular Toxicity (caspase-3) Hek293 (AID 664).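 Note: cells exposed to compound for 16 h at 37 °C before readout.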 To be noted: HEK293 caspase-3 activation, DMSO = 0%, 100 µM tamoxifen = 100%; series mostly up to 92.2 µM. In a few lines:
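Apoptosis readout: Caspase-Glo 3/7 signal in human HEK293 cells following 16-hour compound incubation. Responses scaled between DMSO baseline and 100 uM tamoxifen.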

Assay [11] in a line: Cellular Toxicity (caspase-3) Renal Proximal Tubule (AID 667).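 Note: cells exposed to compound for 16 hours at 37 °C before detection.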 To be noted: renal proximal tubule cells, primary cells freshly taken from rat, solvent-only wells 0%, staurosporine 100%; series mostly up to 91.7 µM. In short, it runs like this: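 Caspase-Glo 3/7 read-out, rat primary kidney proximal tubule cells. Compound exposure 16 h, 37 °C; detection after 1 h at RT. Activity scaled to DMSO and 10 uM staurosporine.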

Assay [12] is described as follows: MultiTox-Fluor Cytotoxicity Assay - LYMP1-003 - Live Cells (AID 962).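 Note: 0% = DMSO only and full loss = 92 µM tetraoctylammonium bromide; cytotoxic hits lower the live-cell protease signal.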 To be noted: LYMP1-003 lymphoblastoid cells, MultiTox-Fluor live-cell protease fluorescence; series mostly up to 92.2 µM. In a few lines:
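Human lymphoblastoid line LYMP1-003 in complete culture medium, treated 16 hr with titrated compounds. Viable cells quantified via cell-permeant GF-AFC substrate fluorescence; AC50 derived by Hill fitting.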

Assay [13] in a line: Cell Viability - LYMP1-003 - Assay at 40 hr (AID 964). Note: % is set by controls: 0 for no effect and ±100 for the full control effect; nearly all actives have a fitted effect of over 60% in size. To be noted: LYMP1-003 lymphoblastoid viability; series mostly up to 92.2 µM. In a few lines: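 Acute toxicity is scored as a concentration-dependent loss of intracellular ATP in LYMP1-003 cells (2500/well, complete medium) after 40 hr at 37 C, measured by CellTiter-Glo luminescence; AC50 values derive from standard Hill modelling.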

Assay [14] in a line: Cell Viability - LYMP2-011 (AID 969).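 Note: cells exposed to compound for 24 hours; 0% = DMSO only and full inhibition = 92 µM tetraoctylammonium bromide; nearly all actives have a fitted effect of over 60% in size.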 The note with it: LYMP2-011 lymphoblastoid cells viability; series mostly up to 92.2 µM. In a few lines:
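Cells seeded at 2500 per well rest 5 hr before compound addition, then incubate 24 hr at 37 C. CellTiter-Glo reagent is added for 30 min at room temperature before luminescence detection.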

Assay [15] can be described thus: Cell Viability - LYMP2-017 (AID 972).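 Note: cells exposed to compound for 24 hours at 37 °C; % is set by controls: 0 for no effect and ±100 for the full control effect; nearly all actives have a fitted effect of over 55% in size.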 The note with it: LYMP2-017 lymphoblastoid cell viability; series mostly up to 92.2 µM. In a few lines: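 In this qHTS format, lymphoblastoid cells in complete medium receive test compound for a day at 37 C before ATP content is quantified by luciferase luminescence. Reported AC50 figures come from standard Hill-equation curve fitting.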

A short description of assay [16]: Cell Viability - LYMP2-007 (AID 979).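 For activity change, negative = cytotoxicity: 0% = DMSO only and the negative end = 92 µM tetraoctylammonium bromide.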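 Note: cells exposed to compound for 24 h before reading; nearly all actives have a fitted effect of over 60% in size.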 Note: potency is the fitted concentration of half-maximal effect. The note with it: LYMP2-007 lymphoblastoid cell viability; series mostly up to 92.2 µM. In a few lines:
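Measured via luciferase-based ATP quantitation: lymphoblastoid cells, 24 hr compound exposure at 37 C, AC50 from Hill fits.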

A short description of assay [17]: Cell Viability - LYMP2-010 (AID 981).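 Note: cells exposed to compound for 24 hours at 37 °C; % is set by controls: 0 for no effect and ±100 for the full control effect; nearly all actives have a fitted effect of over 55% in size.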 The note with it: LYMP2-010 lymphoblastoid cell viability, qHTS; series mostly up to 92.2 µM. In a few lines: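 This 24 hr viability screen uses LYMP2-010 lymphoblastoid cells, quantifies ATP via luciferase luminescence, and derives AC50 from Hill fits of qHTS concentration-response data.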
Assay [18] in a line: Cell Viability - LYMP2-012 (AID 982).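 Note: cellular ATP by luciferase luminescence where a drop means cytotoxicity; cells exposed to compound for one day before reading; 0% = DMSO only and full loss = 92 µM tetraoctylammonium bromide; nearly all actives have a fitted effect of over 55% in size.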 The note with it: LYMP2-012 lymphoblastoid cell viability qHTS; series mostly up to 92.2 µM.
Assay [19] is described as follows: Cell Viability - LYMP2-018 (AID 985).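 Note: plate controls were DMSO only for no effect and tetraoctylammonium bromide at 92 µM for full effect; nearly all actives have a fitted effect of over 50% in size.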 The note with it: LYMP2-018 lymphoblastoid cells, viability (qHTS); series mostly up to 92.2 µM. In short, it runs like this: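 In this qHTS viability assay, cells are treated for 24 hr and cellular ATP is quantified by luciferase-based luminescence, with tetraoctylammonium bromide as positive control.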
A short description of assay [20]: qHTS Assay for Identification of Small Molecule Inducers of Hypoxia Response (AID 2120; active = well fitted curve in the direction sought with a large enough effect in the signal ratio, with a control signal flat, not every such curve was filed as active; the % refers to the signal ratio; note: 0% is about no effect). To be noted: hypoxia response reporter cells, beta-lactamase ratio readout; series mostly up to 104 µM. In short, it runs like this:
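HRE-bla ME-180, 2500 cells/well, 0.5% dialyzed FBS medium; cpd titration, 17 h 37 degrees C; CCF4 2.5 h RT; Ex 405, Em 460/530 ratio -> %Activity, AC50.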

Consider `CN(C)C=O`, for which the Potency in [1] and in assay [2] was greater than 92 µM in each case. Besides, the Potency entry in [3], in [12], in [13], in assay [14], in assay [15] and in assay [16] was “inactive” throughout. The Potency entry in assay [17], in assay [18] and in assay [19] was “inactive” throughout. Further, the activity change, negative = cytotoxicity in [4] was 4.53% and 11.4%. The result in assay [5], in assay [6], in assay [7], in [8], in [9] and in assay [10] was inactive. For the same molecule, the call in assay [11] and in [20] was inactive.
As to `O=C1c2ccccc2C(=O)C1c1ccc2ccccc2n1`, the results for the Potency in assay [1], in [2] and in assay [16] were 30.1 µM (active), 34 µM (active) and 39.8 µM (active), respectively. Further, the activity change, negative = cytotoxicity in assay [3] is -106% (active); in assay [4], -33.6%. For the same molecule, the outcome in assay [5], in [6], in assay [7], in assay [8], in assay [9] and in assay [10] was inactive. The outcome in assay [11] and in assay [20] was inactive. Also, the Potency entry in assay [12], in assay [13], in [14], in assay [15], in assay [17] and in [18] was “inactive” throughout. Also, the Potency entry in assay [19] is “inactive”.
`CCO`: the Potency in assay [1] and in assay [2] was greater than 92 µM in each case. Also, the Potency entry in [3], in assay [12], in assay [13], in assay [14], in assay [15] and in assay [16] was “inactive” throughout. Also, the Potency entry in assay [17], in [18] and in [19] was “inactive” throughout. The activity change, negative = cytotoxicity in assay [4] was -1.16%. Further, the molecule was called inactive in [5], in [6], in assay [7], in assay [8], in assay [9] and in assay [10]. Besides, the result in [11] and in [20] was inactive.
In the case of `Cc1ccc([N+](=O)[O-])c(C)c1`, the Potency in [1] and in [2] was greater than 92 µM each time. Also, the Potency entry in [3], in assay [12], in assay [13], in assay [14], in [15] and in [16] was “inactive” each time. Further, the Potency result in [17], in assay [18] and in assay [19] was “inactive” throughout. In addition, the activity change, negative = cytotoxicity in assay [4] was 1.9%. The molecule was called inactive in assay [5], in assay [6], in assay [7], in assay [8], in assay [9] and in assay [10]. The call in assay [11] and in assay [20] was inactive.
In the case of `COc1c2ccoc2cc2oc(=O)ccc12`, the Potency in [1] and in [2] was greater than 92 µM throughout. For the same molecule, the Potency result in [3], in [12], in assay [13], in assay [14], in [15] and in assay [16] was “inactive” throughout. In addition, the Potency entry in [17], in [18] and in assay [19] was “inactive” each time. Moreover, in assay [4], the activity change, negative = cytotoxicity was -14.2%. For the same molecule, the molecule was called inactive in assay [5], in assay [6], in assay [7], in [8], in [9] and in [10]. Also, the molecule was classed as inactive in assay [11] and in assay [20].
